This test is described as follows: cell-free HIV fusion peptide-binding blockers – biochemical, uHTS, fluorescence dequenching, primary screen (AID 1986). As to conditions: 30 min, stronger effect = higher value.
Setting [1] is: measured here: repeat confirmation average inhibition, at 18.6 µM.

59 compounds from PubChem BioAssay AID1986 (Sanford-Burnham Center for Chemical Genomics, 2009) can be followed below.

“And” between values parts separate entries of the source, which are not always exact repeats. Equal values may be shown once. Out of some 290,000 compounds screened, about 890 (0.31%) were called active. Cut-off read from the data, not from the text of the source: active = inhibition mostly above about 52% (no sharp cut-off); inactive = mostly below about 76%. The list comes from a sample in which actives are over-represented; it also holds similar structures and randomly drawn compounds. The source holds several records for some structures; these can differ, active in one and inactive in another.

For orientation: inhibition means the relative decrease from the control value, in per cent. For `N#C/C(=C/c1ccc(N2CCOCC2)o1)C(=O)Nc1ccccc1`, where the note is “at 20 µM”, the inhibition is 147% (inactive). `COCCn1c(=NC(=O)CCS(=O)(=O)c2ccccc2)sc2c(OC)ccc(OC)c21`: the inhibition (at 20 µM) was 1.4% (inactive). On the same count and under the same terms, to `COC(=O)[C@H](CCSC)NC(=O)NCCC1=CCCCC1` belongs 0.8% (inactive); to `Cc1ccc(S(=O)(=O)N2CCC(=O)N(CCOC(=O)Nc3cc(C)cc(C)c3)CC2)cc1`, -2% (inactive). Same read-out and setting: to `COc1ccc(OC)c(-n2c(=S)[nH]c3cc(C(=O)N4CCC(C(N)=O)CC4)ccc3c2=O)c1` belongs -0.3% (inactive).

For `Cc1nonc1NC(=O)CSc1cn[nH]n1`, the inhibition (at 20 µM) is -0.1% (inactive). In the case of `CC(C)(C)/C(O)=C(/C#N)c1nc2ccccc2[nH]1`, the inhibition (at 20 µM) is -1.6% (inactive).

Regarding `Cc1c(N=C2N=C(NC(=O)c3ccc(F)cc3)c3ccccc32)c(=O)n(-c2ccccc2)n1C`, where the note is “at 20 µM”, the inhibition is 74.4% (active).

On to `COc1ccc(/C=C(\C#N)c2nc3ccccc3[nH]2)cc1O`, for which the inhibition (at 20 µM) was -0.7% (inactive). On the same count and under the same terms, for `CCCCCCCCCCCCCCCCn1cc[n+](C)c1` the value was 137% (inactive) and 70.3% (active); for `Cc1ccc(N=C2NC(=O)S/C2=C\c2ccco2)cc1`, 47.8% (inactive). Take `Cc1cc(C)n2cc(CSc3nncn3C)nc2n1`: the inhibition (at 20 µM) is -1.3% (inactive). The same measure, in the same setting: for `CC(C)[C@@H]1NC(=O)N(c2ccc(Oc3ccccc3)cc2)C1=O` the value was -2.5% (inactive).

Take `O=C(O)c1cc(Cl)c(Cl)cc1C(=O)N1CCOCC1`: where the note is “at 20 µM”, the inhibition was 1.9% (inactive). Consider `C=CCN1C(=O)/C(=C/c2ccccc2)S/C1=N/c1nccs1`, for which the inhibition (at 20 µM) is 1.5% (inactive). Regarding `CCOc1ccc(NC(=O)C2CSC(c3ccncc3)=N2)cc1` (configuration not stated), the inhibition (at 20 µM) was 1.2% (inactive). Still for that read-out and setting: to `O=C1Nc2ccccc2Oc2cc([N+](=O)[O-])cc(Oc3ccccc3)c21` belongs 59.7% (active). Still for that read-out and setting: for `CCCN1C=CC(=C/C=C(\C#N)C(=O)OCC)C=C1` the value was 0.7% (inactive).

As for `CCOc1cccc(C2/C(=C(/O)c3ccc4c(c3)CC(C)O4)C(=O)C(=O)N2CCCn2ccnc2)c1` (configuration not stated), under “at 20 µM”, the inhibition was -2.5% (inactive). Still for that read-out and setting: for `CS(=O)(=O)Nc1ccc(C(=O)Nc2ccc3c(c2)OCO3)cc1` the value was -0.8% (inactive). Consider `COC(=O)COc1ccc(C2Nc3c(Cl)ccc(C(=O)O)c3C3C=CCC32)cc1` (configuration not stated), for which the inhibition (at 20 µM) was 62.9% (active). Consider `CC(=O)c1cc(NC(=O)c2cccc(C(F)(F)F)c2)c(=O)oc1/C=C/N(C)C`, for which the inhibition runs as follows: (at 20 µM) 75.6% (active); under setting [1], 91.6%. Take `Cc1cc(NC(=O)CSCC(=O)N(c2cccc(Cl)c2)C(C(=O)NC2CCCCC2)c2ccc(O)c(O)c2)no1` (configuration not stated): for the setting “at 20 µM”, the inhibition is 11.2% (inactive). On the same count and under the same terms, to `C/C(CC(=O)Nc1ccc(Cl)c(C(F)(F)F)c1)=N\NC(=O)c1cccc(O)c1` belongs 4.2% (inactive); to `COc1cc(/C=N/NC(=O)c2cccc(S(=O)(=O)N3CCOCC3)c2)cc(OC)c1O`, -3.4% (inactive); to `CCOC(=O)c1sc(N/N=C/c2cc(Br)c(O)c(OC)c2)nc1C`, 13.2% (inactive). Still for that read-out and setting: to `COc1ccc(Cc2nc3ccccc3[nH]c2=O)cc1` belongs -2.8% (inactive); to `O=C(Nc1ccc(N2CCOCC2)cc1)C1(S(=O)(=O)c2ccccc2)CC1`, -1.1% (inactive). On the same count and under the same terms, for `Cc1ccc(NC(=O)CSc2nncn2-c2ccccn2)cc1Cl` the value was 1.2% (inactive). In the case of `CC(C)C1/C(=N/O)CC(c2ccccc2)NC1c1ccccc1` (configuration not stated), the inhibition (at 20 µM) is 0% (inactive).

Consider `Cc1cc(S(=O)(=O)N2CCOCC2)ccc1OCC(=O)Nc1cccc(F)c1`, for which the inhibition (at 20 µM) is -1.3% (inactive). `O=C(N/N=C/c1cccc([N+](=O)[O-])c1)c1cc(-c2ccc3c4c(cccc24)CC3)n[nH]1`: the inhibition (at 20 µM) was -6.3% (inactive).

In the case of `CCn1cc(C(=O)NCCc2ccccc2C)c(=O)c2ccc(C)nc21`, for the setting “at 20 µM”, the inhibition is -1.3% (inactive). Regarding `COc1ccc(/C=N/N=C2/NC(=O)C(CC(=O)O)S2)cc1OCc1ccc(Cl)cc1Cl` (configuration not stated), the inhibition was 50.6% (inactive) (at 20 µM) and 47.2% under setting [1]. Regarding `COc1cc2c(cc1O)CC[n+]1cc3c(OC)c(OC)ccc3cc1-2`, the inhibition (at 20 µM) was 0.6% (inactive). The same measure, in the same setting: to `CCOC(=O)c1sc2nc3c(SCC(=O)O)cc(C(=O)c4ccccc4O)cn3c(=O)c2c1C` belongs 49.9% (inactive). On the same count and under the same terms, for `O=[N+]([O-])c1cccc(-c2noc(-c3ccco3)n2)c1` the value was -2.4% (inactive); for `CC(C)C(=O)NNC(=O)c1csc(-c2cccs2)n1`, 0% (inactive); for `CC1C/C(=C/c2ccncc2)C(=O)/C(=C/c2ccncc2)C1` (configuration not stated), 1.9% (inactive). Still for that read-out and setting: for `Cc1[nH]n(-c2ccccc2)c(=O)c1/C=C1/C=c2ccccc2=N1` the value was -2.5% (inactive). In the case of `CCN1CCN(S(=O)(=O)CC2(C)C3CCC2(C)C(=O)C3Br)CC1` (configuration not stated), for the setting “at 20 µM”, the inhibition is -1.8% (inactive). As for `CCOC(=O)/C(C#N)=C/c1ccc(N2CCN(C)CC2)cc1`, the inhibition (at 20 µM) was 7.2% (inactive). As for `O=C(OCC1O[C@@H](OC(=O)c2cc(O)c(O)c(O)c2)[C@@H](OC(=O)c2cc(O)c(O)c(O)c2)[C@@H](OC(=O)c2cc(O)c(O)c(O)c2)[C@@H]1OC(=O)c1cc(O)c(O)c(O)c1)c1cc(O)c(O)c(O)c1` (some centres not stated), the inhibition (at 20 µM) was 56% (active).

As for `CCN(CC)c1ccc(/C=N/n2c(C)nc3ccccc3c2=O)cc1`, for the setting “at 20 µM”, the inhibition was -0.4% (inactive).

`O=C(OC1CCCCC1)c1ccc2c(c1)C1C=CCC1C(C(=O)O)N2` (configuration not stated): the inhibition (at 20 µM) was 56.1% (active). For `COc1cc(/C=C(\C#N)c2nc3ccccc3[nH]2)ccc1OC(=O)c1ccco1`, the inhibition (at 20 µM) was 61.1% (active). As for `N=c1c(S(=O)(=O)c2ccc(Cl)cc2)cc2c(=O)n3ccccc3nc2n1CCc1ccccc1`, the inhibition reads like this: (at 20 µM) 84.1% (active); under setting [1], 74.9%. Turning to `Cc1ccc(N=C2NC(=O)/C(=C\c3cccs3)S2)cc1C`, under “at 20 µM”, the inhibition is 1.6% (inactive). Same read-out and setting: to `Cc1ccc(N=C2NC(=O)/C(=C/c3cccn3C)S2)cc1C` belongs 2.1% (inactive). Same read-out and setting: to `Cc1ccc(-c2csc(NC(=O)c3ccco3)n2)cc1C` belongs 2% (inactive); to `CCC(C)[C@H](NC(=O)[C@@H]1Cc2c([nH]c3ccccc23)C2c3ccccc3C(=O)N21)C(=O)N1CCC[C@@H]1C(=O)O` (some centres not stated), 6.9% (inactive).

As to `O=C(CC1SC(=O)N(Cc2ccccc2Cl)C1=O)Nc1nccs1` (configuration not stated), the inhibition (at 20 µM) is -0.8% (inactive).

Regarding `CCCn1cc(CN2CCC(Cc3cccc(F)c3)(C(=O)OCC)CC2)c(C)n1`, the inhibition (at 20 µM) is -3.2% (inactive). The same measure, in the same setting: for `Cc1cc2oc(=O)cc(-c3cc4ccccc4o3)c2cc1O` the value was 21% (inactive). In the case of `CN1C2C=C(N(CCc3ccccc3)C(=O)c3ccc(Cl)cc3)CC1CC2` (configuration not stated), the inhibition (at 20 µM) was -0.4% (inactive). Consider `O=C(N/N=C/c1sc2ccccc2c1O)c1ccccc1`, for which the inhibition (at 20 µM) was 95% (active). As for `O=C1CCC(C(=O)Nc2cc(C(F)(F)F)ccc2-n2cncn2)=NN1`, the inhibition (at 20 µM) is -0.2% (inactive). Still for that read-out and setting: to `O=C(O)/C=C/c1ccc([N+](=O)[O-])o1` belongs 5.1% (inactive); to `CCOC(=O)c1ccc(N2C(=O)c3n[nH]c(C)c3C2c2ccco2)cc1` (configuration not stated), -0.8% (inactive).
